The values below come from article PMC7862700, “An all-to-all approach to the identification of sequence-specific readers for epigenetic DNA modifications on cytosine”.

Holding throughout (test): DAPPL (digital affinity profiling via proximity ligation, sequencing); 10 mM Tris-HCl pH 7.5, 50 mM NaCl, 1 mM DTT, 4% glycerol, room temperature, 30 min; GST-TFs on glutathione beads, 16-mer random dsDNA library, 0.1% formaldehyde crosslink after washing; high values mean tight binding
Holding throughout (conditions): protein: recombinant; tags: N-terminal GST; dsDNA, one strand shown

For one assay, the target named is T1, ELK1 (Homo sapiens, UniProt P19419 1-428).
T1 sequence: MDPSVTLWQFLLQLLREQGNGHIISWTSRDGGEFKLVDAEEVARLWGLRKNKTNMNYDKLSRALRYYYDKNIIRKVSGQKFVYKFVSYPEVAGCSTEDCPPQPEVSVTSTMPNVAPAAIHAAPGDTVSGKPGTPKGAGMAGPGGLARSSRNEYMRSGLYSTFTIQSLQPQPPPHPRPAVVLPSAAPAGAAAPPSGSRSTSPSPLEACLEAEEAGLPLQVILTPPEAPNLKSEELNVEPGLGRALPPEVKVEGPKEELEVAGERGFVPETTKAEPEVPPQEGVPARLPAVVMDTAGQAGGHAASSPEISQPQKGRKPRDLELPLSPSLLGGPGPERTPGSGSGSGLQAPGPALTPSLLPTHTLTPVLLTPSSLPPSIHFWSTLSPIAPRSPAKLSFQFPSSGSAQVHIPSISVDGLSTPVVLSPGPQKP
The gist of the method:
(§1)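 Pools were built from human transcription factors expressed in yeast as GST fusions, captured on glutathione beads and DNA-barcoded, along with a tag-only sample. Incubation with 200 nmole of a 16-mer random double-stranded DNA library lasted 30 min at room temperature in Tris/NaCl/DTT/glycerol buffer, and was followed by washing, 0.1% formaldehyde crosslinking, proximity ligation, PCR amplification and Illumina NextSeq500 sequencing. Binding signal is the quotient of each hexamer's read frequency for a factor and its frequency for the tag-only sample.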

The target of another assay is T2, GABPA (Homo sapiens, UniProt Q06546 1-454).
T2 sequence: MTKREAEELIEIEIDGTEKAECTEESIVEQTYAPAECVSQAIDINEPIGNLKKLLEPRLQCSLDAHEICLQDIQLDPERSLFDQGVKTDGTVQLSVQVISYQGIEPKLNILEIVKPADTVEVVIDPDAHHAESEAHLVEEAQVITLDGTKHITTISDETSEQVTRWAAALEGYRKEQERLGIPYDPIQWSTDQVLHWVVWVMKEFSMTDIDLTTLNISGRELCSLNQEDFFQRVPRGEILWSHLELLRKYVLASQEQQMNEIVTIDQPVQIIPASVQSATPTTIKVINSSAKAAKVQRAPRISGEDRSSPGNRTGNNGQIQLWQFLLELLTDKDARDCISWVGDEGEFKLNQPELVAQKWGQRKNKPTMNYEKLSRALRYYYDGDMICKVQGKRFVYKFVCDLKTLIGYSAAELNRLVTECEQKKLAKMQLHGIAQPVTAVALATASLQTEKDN
The gist of the method:
as §1

Another assay addresses T3, ERG (Homo sapiens, UniProt P11308 1-479).
T3 sequence: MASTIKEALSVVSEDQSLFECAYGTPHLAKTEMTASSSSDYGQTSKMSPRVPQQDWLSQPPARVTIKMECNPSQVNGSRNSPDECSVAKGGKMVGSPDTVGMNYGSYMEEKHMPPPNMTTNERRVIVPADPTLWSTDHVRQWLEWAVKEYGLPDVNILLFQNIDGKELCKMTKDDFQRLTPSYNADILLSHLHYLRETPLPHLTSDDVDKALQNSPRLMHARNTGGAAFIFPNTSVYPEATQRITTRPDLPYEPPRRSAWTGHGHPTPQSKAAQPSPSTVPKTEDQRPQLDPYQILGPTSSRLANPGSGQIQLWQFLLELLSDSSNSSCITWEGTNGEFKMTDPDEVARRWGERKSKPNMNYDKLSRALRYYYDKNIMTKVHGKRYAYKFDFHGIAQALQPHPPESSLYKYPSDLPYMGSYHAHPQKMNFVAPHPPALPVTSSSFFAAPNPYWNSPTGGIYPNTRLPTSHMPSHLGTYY
The gist of the method:
as §1

Another assay concerns the target ELF1 (Homo sapiens, UniProt P32519 1-619). In short, it runs like this: as §1
Another assay concerns the target T4, EHF (Homo sapiens, UniProt Q9NZC4 1-300).
T4 sequence: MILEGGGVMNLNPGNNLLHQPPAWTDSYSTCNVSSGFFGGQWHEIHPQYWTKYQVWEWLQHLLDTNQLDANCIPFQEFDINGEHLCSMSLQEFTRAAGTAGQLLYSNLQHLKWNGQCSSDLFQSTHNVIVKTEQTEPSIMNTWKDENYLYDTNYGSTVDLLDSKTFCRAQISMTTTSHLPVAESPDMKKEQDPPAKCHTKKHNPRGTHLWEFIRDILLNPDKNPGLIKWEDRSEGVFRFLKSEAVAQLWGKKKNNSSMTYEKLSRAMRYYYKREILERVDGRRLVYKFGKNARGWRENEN
The gist of the method: as §1

Another assay addresses SPI1 (Homo sapiens, UniProt P17947 1-270). In short, it runs like this:
as §1

The target of the next assay is SPIB (Homo sapiens, UniProt Q01892 1-262). In short, it runs like this:
as §1

Another assay deals with T5, FEV (Homo sapiens, UniProt Q99581 1-238).
T5 sequence: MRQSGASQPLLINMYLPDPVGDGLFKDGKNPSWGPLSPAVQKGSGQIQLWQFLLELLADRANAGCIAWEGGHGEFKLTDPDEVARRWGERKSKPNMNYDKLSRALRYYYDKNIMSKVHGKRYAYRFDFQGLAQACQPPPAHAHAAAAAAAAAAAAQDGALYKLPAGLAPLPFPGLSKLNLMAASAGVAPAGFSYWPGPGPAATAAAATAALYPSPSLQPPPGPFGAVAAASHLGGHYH
In short, it runs like this: as §1

Another assay concerns the target ETV5 (Homo sapiens, UniProt P41161 1-510). In short, it runs like this:
as §1

The target in a further assay is ELF4 (Homo sapiens, UniProt Q99607 1-663). The gist of the method:
as §1

A further assay addresses T6, ELK4 (Homo sapiens, UniProt P28324-2 1-405).
T6 sequence: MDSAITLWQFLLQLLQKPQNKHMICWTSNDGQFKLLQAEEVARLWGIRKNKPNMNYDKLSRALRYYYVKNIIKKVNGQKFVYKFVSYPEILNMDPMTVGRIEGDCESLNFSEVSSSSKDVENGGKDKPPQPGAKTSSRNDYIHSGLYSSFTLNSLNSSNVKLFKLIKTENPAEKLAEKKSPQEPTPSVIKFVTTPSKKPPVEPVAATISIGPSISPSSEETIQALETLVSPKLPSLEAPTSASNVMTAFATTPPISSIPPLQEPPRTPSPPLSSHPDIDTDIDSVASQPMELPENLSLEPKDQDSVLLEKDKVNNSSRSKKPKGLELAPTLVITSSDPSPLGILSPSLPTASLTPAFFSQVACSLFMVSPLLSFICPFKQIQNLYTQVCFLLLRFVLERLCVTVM
The gist of the method: as §1

The target in another assay is T7, ETV2 (Homo sapiens, UniProt O00321 1-342).
T7 sequence: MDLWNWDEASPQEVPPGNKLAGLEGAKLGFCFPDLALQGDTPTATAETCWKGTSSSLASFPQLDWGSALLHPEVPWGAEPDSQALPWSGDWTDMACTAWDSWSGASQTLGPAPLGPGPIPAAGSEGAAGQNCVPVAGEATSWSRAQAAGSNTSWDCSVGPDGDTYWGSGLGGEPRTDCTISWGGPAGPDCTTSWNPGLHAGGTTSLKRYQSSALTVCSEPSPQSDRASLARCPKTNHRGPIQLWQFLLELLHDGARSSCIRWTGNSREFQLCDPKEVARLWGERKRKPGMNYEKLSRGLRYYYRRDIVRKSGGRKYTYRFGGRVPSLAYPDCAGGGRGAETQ
In short, it runs like this:
as §1

The next assay deals with ETV1 (Homo sapiens, UniProt P50549 1-477). In short, it runs like this: as §1
ETV1, sequence (P50549 whole entry): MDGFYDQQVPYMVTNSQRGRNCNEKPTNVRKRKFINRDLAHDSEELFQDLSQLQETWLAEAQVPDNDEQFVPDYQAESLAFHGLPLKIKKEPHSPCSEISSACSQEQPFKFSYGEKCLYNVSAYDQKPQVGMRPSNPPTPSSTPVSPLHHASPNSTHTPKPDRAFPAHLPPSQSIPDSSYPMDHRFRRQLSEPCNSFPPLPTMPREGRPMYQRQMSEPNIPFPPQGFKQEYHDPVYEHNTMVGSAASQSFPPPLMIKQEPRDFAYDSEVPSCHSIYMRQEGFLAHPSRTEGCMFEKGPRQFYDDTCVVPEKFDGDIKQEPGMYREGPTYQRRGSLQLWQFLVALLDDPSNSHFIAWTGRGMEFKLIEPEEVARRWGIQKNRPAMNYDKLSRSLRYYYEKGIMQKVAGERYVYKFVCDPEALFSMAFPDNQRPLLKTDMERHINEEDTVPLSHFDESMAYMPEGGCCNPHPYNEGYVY
The target of the next assay is T8, ERF (Homo sapiens, UniProt P50548 1-548).
T8 sequence: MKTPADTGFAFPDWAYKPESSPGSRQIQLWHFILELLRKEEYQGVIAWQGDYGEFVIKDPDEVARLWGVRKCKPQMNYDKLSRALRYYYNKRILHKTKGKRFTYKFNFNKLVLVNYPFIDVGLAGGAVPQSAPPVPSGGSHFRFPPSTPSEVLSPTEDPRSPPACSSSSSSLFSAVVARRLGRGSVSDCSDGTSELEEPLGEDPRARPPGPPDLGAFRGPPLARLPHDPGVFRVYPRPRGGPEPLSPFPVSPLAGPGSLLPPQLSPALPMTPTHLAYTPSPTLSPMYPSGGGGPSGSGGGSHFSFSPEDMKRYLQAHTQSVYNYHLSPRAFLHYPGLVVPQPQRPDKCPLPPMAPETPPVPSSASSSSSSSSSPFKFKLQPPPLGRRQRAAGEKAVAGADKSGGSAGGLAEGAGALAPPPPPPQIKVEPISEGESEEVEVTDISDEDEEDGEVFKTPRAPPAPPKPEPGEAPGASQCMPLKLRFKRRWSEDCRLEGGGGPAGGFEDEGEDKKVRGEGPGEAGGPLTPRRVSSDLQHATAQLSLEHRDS
In short, it runs like this:
as §1

A further assay concerns the target T9, ETV3L (Homo sapiens, UniProt Q6ZN32 1-361).
T9 sequence: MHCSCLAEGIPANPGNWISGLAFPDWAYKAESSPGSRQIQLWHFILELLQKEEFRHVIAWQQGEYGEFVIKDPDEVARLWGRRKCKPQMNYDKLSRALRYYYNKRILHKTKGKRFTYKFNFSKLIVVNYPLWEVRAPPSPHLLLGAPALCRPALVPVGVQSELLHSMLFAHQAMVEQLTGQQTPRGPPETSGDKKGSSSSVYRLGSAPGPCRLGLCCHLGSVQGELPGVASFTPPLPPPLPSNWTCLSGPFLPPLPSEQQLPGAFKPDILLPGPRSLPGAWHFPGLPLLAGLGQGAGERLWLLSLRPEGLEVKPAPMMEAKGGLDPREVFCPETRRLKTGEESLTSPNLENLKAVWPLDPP
In short, it runs like this: as §1

The target in another assay is T10, ETS2 (Homo sapiens, UniProt P15036 1-469).
T10 sequence: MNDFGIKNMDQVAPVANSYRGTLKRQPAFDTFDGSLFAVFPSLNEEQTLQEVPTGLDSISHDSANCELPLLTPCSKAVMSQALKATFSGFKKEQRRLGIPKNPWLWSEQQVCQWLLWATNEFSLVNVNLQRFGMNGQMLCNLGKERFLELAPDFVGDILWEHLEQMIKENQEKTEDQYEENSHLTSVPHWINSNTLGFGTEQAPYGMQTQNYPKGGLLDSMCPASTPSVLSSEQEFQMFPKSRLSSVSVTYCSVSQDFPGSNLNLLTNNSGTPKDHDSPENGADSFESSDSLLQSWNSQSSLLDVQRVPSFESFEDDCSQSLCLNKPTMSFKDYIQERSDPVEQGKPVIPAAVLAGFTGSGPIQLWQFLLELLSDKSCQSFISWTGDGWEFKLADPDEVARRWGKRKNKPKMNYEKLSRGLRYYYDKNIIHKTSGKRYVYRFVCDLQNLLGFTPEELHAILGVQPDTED
The gist of the method:
as §1

For another assay, the target named is T11, SPDEF (Homo sapiens, UniProt O95238 1-335).
T11 sequence: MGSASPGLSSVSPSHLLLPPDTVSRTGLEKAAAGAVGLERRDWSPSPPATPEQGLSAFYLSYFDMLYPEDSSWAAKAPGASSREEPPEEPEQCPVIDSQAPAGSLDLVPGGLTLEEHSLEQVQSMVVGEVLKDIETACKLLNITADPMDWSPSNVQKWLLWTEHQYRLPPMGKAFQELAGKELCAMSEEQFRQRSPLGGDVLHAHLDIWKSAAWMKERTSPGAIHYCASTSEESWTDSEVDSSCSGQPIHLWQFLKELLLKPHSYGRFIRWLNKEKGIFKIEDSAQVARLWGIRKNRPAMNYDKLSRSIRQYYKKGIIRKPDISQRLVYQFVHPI
The gist of the method: as §1

Another assay deals with T12, ETV7 (Homo sapiens, UniProt Q9Y603 1-341).
T12 sequence: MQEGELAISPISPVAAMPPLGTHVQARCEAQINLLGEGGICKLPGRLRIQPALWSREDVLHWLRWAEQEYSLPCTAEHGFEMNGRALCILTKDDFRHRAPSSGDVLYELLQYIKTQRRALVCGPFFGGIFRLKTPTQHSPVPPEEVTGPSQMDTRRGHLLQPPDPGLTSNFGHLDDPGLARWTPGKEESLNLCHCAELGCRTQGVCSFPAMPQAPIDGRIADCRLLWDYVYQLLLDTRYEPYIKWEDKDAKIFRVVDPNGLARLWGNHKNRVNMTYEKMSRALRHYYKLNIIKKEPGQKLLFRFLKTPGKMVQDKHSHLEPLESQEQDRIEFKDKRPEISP
The gist of the method: as §1

The target in the next assay is T13, ETV3 (Homo sapiens, UniProt P41162-2 1-143).
T13 sequence: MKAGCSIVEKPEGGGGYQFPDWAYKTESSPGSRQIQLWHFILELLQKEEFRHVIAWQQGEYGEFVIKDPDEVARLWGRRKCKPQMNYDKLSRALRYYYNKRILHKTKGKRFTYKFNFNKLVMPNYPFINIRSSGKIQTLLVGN
The gist of the method:
as §1

The target in the next assay is ETV6 (Homo sapiens, UniProt P41212 1-452). The gist of the method:
as §1

ETV6, sequence (P41212 whole entry): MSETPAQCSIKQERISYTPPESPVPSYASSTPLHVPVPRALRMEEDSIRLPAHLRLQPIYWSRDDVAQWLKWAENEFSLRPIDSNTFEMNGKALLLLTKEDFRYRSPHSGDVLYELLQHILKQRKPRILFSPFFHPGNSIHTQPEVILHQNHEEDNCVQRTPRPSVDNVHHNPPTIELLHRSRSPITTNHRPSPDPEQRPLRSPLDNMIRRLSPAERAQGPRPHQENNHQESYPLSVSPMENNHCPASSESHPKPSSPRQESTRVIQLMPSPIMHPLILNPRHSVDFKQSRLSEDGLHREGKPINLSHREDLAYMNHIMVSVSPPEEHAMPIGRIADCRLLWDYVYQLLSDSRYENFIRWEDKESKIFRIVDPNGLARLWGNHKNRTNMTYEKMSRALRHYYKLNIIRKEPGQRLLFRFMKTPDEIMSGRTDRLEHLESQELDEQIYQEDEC
ELF1, sequence (P32519 whole entry): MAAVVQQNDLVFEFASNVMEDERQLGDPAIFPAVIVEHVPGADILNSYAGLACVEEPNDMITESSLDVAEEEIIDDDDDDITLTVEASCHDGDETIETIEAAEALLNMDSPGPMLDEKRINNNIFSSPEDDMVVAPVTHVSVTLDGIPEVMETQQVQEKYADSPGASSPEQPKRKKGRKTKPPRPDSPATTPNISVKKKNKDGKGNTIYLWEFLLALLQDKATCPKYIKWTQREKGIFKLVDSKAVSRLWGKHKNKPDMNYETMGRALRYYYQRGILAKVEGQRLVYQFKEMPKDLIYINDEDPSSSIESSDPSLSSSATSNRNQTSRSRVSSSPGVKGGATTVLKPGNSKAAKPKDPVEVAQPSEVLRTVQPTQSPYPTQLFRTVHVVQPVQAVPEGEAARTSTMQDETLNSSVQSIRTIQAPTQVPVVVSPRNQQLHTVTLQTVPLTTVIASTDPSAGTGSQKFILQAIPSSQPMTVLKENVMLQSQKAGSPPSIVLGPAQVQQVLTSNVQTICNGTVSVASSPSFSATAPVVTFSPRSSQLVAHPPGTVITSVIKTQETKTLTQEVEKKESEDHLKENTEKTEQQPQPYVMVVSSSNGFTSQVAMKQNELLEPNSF
SPIB, sequence (Q01892 whole entry): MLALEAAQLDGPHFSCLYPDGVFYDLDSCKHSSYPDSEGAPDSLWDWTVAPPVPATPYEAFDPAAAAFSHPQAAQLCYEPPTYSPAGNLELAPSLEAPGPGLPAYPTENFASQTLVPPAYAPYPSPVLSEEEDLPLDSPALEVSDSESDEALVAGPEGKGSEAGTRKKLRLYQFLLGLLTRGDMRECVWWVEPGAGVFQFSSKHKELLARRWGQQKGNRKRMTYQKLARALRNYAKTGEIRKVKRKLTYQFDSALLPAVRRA
ETV5, sequence (P41161 whole entry): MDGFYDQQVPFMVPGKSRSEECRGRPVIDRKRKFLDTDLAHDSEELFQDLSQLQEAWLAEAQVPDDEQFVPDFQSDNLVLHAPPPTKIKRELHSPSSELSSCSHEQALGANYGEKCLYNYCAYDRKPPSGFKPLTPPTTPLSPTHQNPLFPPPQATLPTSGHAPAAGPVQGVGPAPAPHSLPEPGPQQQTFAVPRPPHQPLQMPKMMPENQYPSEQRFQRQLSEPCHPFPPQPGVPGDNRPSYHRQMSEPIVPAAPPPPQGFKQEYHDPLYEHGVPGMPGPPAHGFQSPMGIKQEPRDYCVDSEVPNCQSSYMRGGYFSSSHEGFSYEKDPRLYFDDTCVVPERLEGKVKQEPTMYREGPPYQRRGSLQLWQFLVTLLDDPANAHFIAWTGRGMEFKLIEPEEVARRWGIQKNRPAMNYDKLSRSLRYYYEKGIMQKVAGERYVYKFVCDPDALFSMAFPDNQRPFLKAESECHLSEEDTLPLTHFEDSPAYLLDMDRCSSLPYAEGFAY
ELF4, sequence (Q99607 whole entry): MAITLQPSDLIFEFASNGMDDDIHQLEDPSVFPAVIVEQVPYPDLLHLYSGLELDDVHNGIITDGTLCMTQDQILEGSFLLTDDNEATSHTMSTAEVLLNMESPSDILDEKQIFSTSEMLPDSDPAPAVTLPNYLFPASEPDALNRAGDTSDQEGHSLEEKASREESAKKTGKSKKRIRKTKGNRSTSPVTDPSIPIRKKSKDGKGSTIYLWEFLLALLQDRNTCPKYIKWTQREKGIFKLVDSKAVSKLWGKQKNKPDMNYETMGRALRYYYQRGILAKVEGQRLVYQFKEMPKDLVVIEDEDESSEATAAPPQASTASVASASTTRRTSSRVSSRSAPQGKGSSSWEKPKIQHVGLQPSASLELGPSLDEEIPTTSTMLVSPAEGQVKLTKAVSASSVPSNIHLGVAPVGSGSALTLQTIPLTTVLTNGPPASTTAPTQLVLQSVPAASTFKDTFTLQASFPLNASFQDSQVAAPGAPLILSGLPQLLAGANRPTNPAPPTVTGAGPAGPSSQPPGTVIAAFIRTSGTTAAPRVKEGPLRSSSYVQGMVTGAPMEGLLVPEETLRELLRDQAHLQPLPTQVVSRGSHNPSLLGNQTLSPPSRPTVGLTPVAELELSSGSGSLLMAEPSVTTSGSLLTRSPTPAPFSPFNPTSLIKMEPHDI

In the case of CGTAAA, the binding signal was 1.12 fold enrichment (6-mer frequency, TF over GST control) in the assay with ELK1; 1.23 fold enrichment (6-mer frequency, TF over GST control) with GABPA; 1.13 fold enrichment (6-mer frequency, TF over GST control) with ERG; 1.07 fold enrichment (6-mer frequency, TF over GST control) with ELF1; 1.13 fold enrichment (6-mer frequency, TF over GST control) in the assay with EHF; 1.09 fold enrichment (6-mer frequency, TF over GST control) with SPI1. The binding signal in the assay with SPIB is 1.08 fold enrichment (6-mer frequency, TF over GST control); with FEV, 1.04 fold enrichment (6-mer frequency, TF over GST control); in the assay with ETV5 it was 1.14 fold enrichment (6-mer frequency, TF over GST control); in the assay with ELF4 it was 1.11 fold enrichment (6-mer frequency, TF over GST control); with ELK4, 1.05 fold enrichment (6-mer frequency, TF over GST control); with ETV2, 1.21 fold enrichment (6-mer frequency, TF over GST control). Further, the binding signal was 1 fold enrichment (6-mer frequency, TF over GST control) with ETV1; 1.09 fold enrichment (6-mer frequency, TF over GST control) in the assay with ERF; 1.09 fold enrichment (6-mer frequency, TF over GST control) with ETV3L; 1.14 fold enrichment (6-mer frequency, TF over GST control) with ETS2; 1.09 fold enrichment (6-mer frequency, TF over GST control) with SPDEF; 1.08 fold enrichment (6-mer frequency, TF over GST control) with ETV7. The binding signal with ETV3 was 1.14 fold enrichment (6-mer frequency, TF over GST control); in the assay with ETV6 it was 1.17 fold enrichment (6-mer frequency, TF over GST control).
